Screening data from PubChem.
Compounds with a hit are over-represented: about 7.3% of the library has one in this group of screens.
SMN2 splice up: qHTS Assay for Enhancers of SMN2 Splice Variant Expression. HEK293 SMN2-luciferase splicing reporter, luminescence, 30-36 h. Potency, µM (doses to about 46.1 µM), for the others: at the top dose activity change, positive = activation, actives largely listed as activators. actives 2.8% (n = 210,000); further: % of control where 0% means no effect; nearly all actives have a fitted effect of over 55% in size
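qHTS luciferase splicing reporter: luminescence rises when SMN2 exon 7 is included in transfected HEK293 cells. Compound exposure lasted 30-36 h at 37C, with 4.5 mM final sodium butyrate as control, followed by a ONE-Glo read.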
KinaseGlo FLuc: Counterscreen for Luciferase (Kinase-Glo TM) Inhibition. Kinase-Glo luciferase, ATP luminescence, 8 min. actives 0.28% (n = 200,000). Luciferin 4-monooxygenase (Photuris pensylvanica), Q27757. Potency, µM (titrated, usually from 38.3 µM), inactives show at the highest dose activity change, negative = inhibition, actives largely listed as inhibitors; further: on the % scale 0 is the no-effect control and ±100 the full control effect; nearly all actives have a fitted effect of over 60% in size
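Kinase-Glo luciferase light output from ATP and luciferin was measured with 10 uM ATP, within the enzyme's linear range. Buffer: 50 mM imidazole pH 7.2, 50 mM KCl, 7 mM MgCl2, 0.01% Tween 20, 0.05% BSA; luminescence read after 8 min at ambient temperature.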
FLuc counter: qHTS profiling assay for firefly luciferase inhibitor/activator using purifed enzyme and Km concentrations of substrates (counterscreen for miR-21 project). Potency, µM (series often up to 57.5 µM), inactives show at the top dose activity change, negative = inhibition, usual class: inhibitors. Luciferin 4-monooxygenase (Photinus pyralis), P08659. purified FLuc, Km substrates, luminescence inhibition. actives 6.9% (n = 360,000);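 further: plate controls were vehicle for no effect and reference inhibitor for full effect; nearly all actives have a fitted effect of over 55% in size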
Target sequence (P08659 whole entry, looked up): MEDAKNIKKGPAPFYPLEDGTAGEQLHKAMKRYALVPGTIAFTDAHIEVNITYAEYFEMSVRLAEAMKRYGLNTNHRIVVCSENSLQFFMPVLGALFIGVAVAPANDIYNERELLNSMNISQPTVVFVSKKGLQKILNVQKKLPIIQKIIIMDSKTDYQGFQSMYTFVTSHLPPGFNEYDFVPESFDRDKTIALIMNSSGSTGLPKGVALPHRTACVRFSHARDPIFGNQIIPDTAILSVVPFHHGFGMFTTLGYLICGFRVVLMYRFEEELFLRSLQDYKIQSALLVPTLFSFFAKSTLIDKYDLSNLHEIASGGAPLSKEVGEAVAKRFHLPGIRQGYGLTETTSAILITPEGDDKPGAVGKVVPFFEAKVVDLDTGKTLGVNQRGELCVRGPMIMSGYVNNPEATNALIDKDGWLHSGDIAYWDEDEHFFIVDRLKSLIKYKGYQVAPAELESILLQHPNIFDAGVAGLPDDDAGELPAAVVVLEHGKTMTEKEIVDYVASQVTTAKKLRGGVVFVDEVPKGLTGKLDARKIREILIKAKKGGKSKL
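Purified P. pyralis luciferase (10nM final) with 10uM D-luciferin and 10uM ATP (Km levels) in 50mM Tris acetate pH 7.5, 10mM Mg acetate, 0.01% Tween-20, 0.05% BSA; qHTS 6-point titration, ~60 µM downward; luminescence read.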
NPC1 prom act: qHTS Assay for NPC1 Promoter Activators; Huh7 NPC1 promoter luciferase reporter, 24 h; Potency, µM (titrated, usually from 9.22 µM), for inactives: at the top dose activation, hits mostly activators; actives 2.4% (n = 320,000); AID 485313, 2010; further: % of control where 0% means no effect; nearly all actives have a fitted effect of over 60% in size
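Luminescence read-out of NPC1 promoter-driven luciferase in stably transfected Huh7 cells; compounds delivered in DMSO and left 24 h at 37C, 5% CO2, qHTS titration format.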
ELG1 genotoxic: qHTS screen for small molecules that induce genotoxicity in human embryonic kidney (HEK293T) cells expressing luciferase-tagged ELG1 | HEK293T ELG1-luciferase reporter, luminescence, 16 h | Potency, µM (series often up to 46 µM), for inactives: at the top dose activity change, positive = activation, hits mostly activators | actives 1.3% (n = 330,000) | AID 504466, 2011; further: % of control where 0% means no effect; nearly all actives have a fitted effect of over 60% in size
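Genotoxicity was scored as increased ELG1-luciferase reporter signal, measured by ONE-Glo luminescence (30 min, room temperature). Compound or vehicle exposure of the HEK293T reporter cells lasted 16 hr at 37°C.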
Rab9 promoter act: qHTS Assay for Rab9 Promoter Activators; Huh7 Rab9 promoter-luciferase reporter, luminescence, 24 h; Potency, µM (titrated, usually from 9.22 µM), without a hit: top-dose activation, negative = inhibition, most hits filed as activators; actives 2.8% (n = 320,000); further: % of control where 0% means no effect; nearly all actives have a fitted effect of over 60% in size
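Luminescence from Amplite-detected luciferase (10 minutes, ambient) reports Rab9 promoter activation. Before that, stable Rab9-luciferase Huh7 cells (1500/well, reduced-serum OP-MEM I plus 10% FBS) were exposed to compound for 24 hours at 37C.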
Starred values were filed as active, the others as inactive; [ ] = another dose, or the depositor's remark. The call rests on the fitted dose curve; in most records, active means well fitted curve in the direction sought with a large enough effect; inconclusive means small, poorly fitted or top-dose-only effect, or another doubt; inactive means no such curve, though single readings can be large; an effect the other way counts as inactive or inconclusive. Potency means the concentration at half of the fitted maximal effect.

How did Cc1csc2ncc(C(=O)NCCc3ccccc3)c(=O)n12 do in these assays?
SMN2 splice up: inconclusive; KinaseGlo FLuc: -3%; FLuc counter: inconclusive; NPC1 prom act: inconclusive; ELG1 genotoxic: 21µM*; Rab9 promoter act: inconclusive

How did S=C(Nc1ccc(Br)cc1)N1CCN(C2CCCCC2)CC1 do in these assays?
SMN2 splice up: -15%; KinaseGlo FLuc: 3%; FLuc counter: 7%; NPC1 prom act: 0%; ELG1 genotoxic: -1%; Rab9 promoter act: -9%

Results for CCn1cnc2c1c(=O)n(Cc1csc(-c3ccccc3)n1)c(=O)n2Cc1ccccc1 ?
SMN2 splice up: -19%; KinaseGlo FLuc: 13%; FLuc counter: -2%; NPC1 prom act: -4%; ELG1 genotoxic: -13%; Rab9 promoter act: 1%

What do the screens show for `CCn1c(SCC(=O)Nc2ccc(C(C)=O)cc2)nc2nc3c(cc2c1=O)CCCC3`?
SMN2 splice up: -76%; KinaseGlo FLuc: -2%; FLuc counter: inconclusive; NPC1 prom act: 12%; ELG1 genotoxic: inconclusive; Rab9 promoter act: 21%

How did COc1cccc(C(N)=O)c1OC(=O)Cc1ccccc1F do in these assays?
FLuc counter: inconclusive; NPC1 prom act: 13%; ELG1 genotoxic: 9%; Rab9 promoter act: 17%

Results for COc1ccc(OCc2cc(C(=O)N3CCCCCCC3)no2)c(Cl)c1 ?
FLuc counter: inconclusive; NPC1 prom act: 24%; ELG1 genotoxic: inconclusive; Rab9 promoter act: 23%

Results for Oc1ccc(C2C[C@H]3CC[C@@H]2C3)cc1O (stereo partly drawn) ?
FLuc counter: 12µM*; NPC1 prom act: -15%; ELG1 genotoxic: inconclusive; Rab9 promoter act: 7%

What do the screens show for `Cc1ccc(/C=N/NC(=O)c2cc3c(ccc4ccccc43)o2)o1`?
FLuc counter: inconclusive; NPC1 prom act: 5%; ELG1 genotoxic: -4%; Rab9 promoter act: 3%

What do the screens show for `CC(=O)c1ccc(NC(=O)CSc2nc(N)c3cc4c(nc3n2)CCCC4)cc1`?
SMN2 splice up: 25µM*; KinaseGlo FLuc: inconclusive; FLuc counter: 1.3µM*; NPC1 prom act: inconclusive; ELG1 genotoxic: 16%; Rab9 promoter act: inconclusive

What do the screens show for `O=C(COC(=O)Cc1c[nH]c2ccccc12)NC1CCCCC1`?
SMN2 splice up: -5%; KinaseGlo FLuc: 1%; FLuc counter: 1%; NPC1 prom act: 1%; ELG1 genotoxic: 0%; Rab9 promoter act: 2%

How did CCCc1ccc(-c2csc(NC(=O)C3=COCCO3)n2)cc1 do in these assays?
NPC1 prom act: 1.1µM*; ELG1 genotoxic: 11%; Rab9 promoter act: 1.3µM*

What do the screens show for `Cc1c(/C=N\NC(=O)c2c[nH]c3ccccc23)cnn1C`?
SMN2 splice up: 27%; KinaseGlo FLuc: -2%; FLuc counter: 12µM*; NPC1 prom act: 2%; ELG1 genotoxic: 6%; Rab9 promoter act: 14%

Results for O=c1c(Cl)c(NCC2CCCO2)cnn1C12CC3CC(CC(C3)C1)C2 (stereo not drawn) ?
SMN2 splice up: -42%; KinaseGlo FLuc: 1%; FLuc counter: 2%; NPC1 prom act: -3%; ELG1 genotoxic: 30%; Rab9 promoter act: -6%

How did FC(F)(F)Oc1ccc2c(c1)NC(c1ccncc1)=NC(c1cccs1)=N2 do in these assays?
SMN2 splice up: -3%; FLuc counter: -16%

How did CCCNC(=O)c1noc2c1CCc1cc(OC)ccc1-2 do in these assays?
SMN2 splice up: 11µM*; KinaseGlo FLuc: -5%; FLuc counter: 4.3µM*; NPC1 prom act: 1.4µM*; ELG1 genotoxic: inconclusive; Rab9 promoter act: 2µM*

How did CC(=O)Nc1cccc(-c2csc(Nc3ncccn3)n2)c1 do in these assays?
SMN2 splice up: 3.5µM*; KinaseGlo FLuc: -8%; FLuc counter: 2.1µM*; NPC1 prom act: 3.2µM*; ELG1 genotoxic: inconclusive; Rab9 promoter act: 1.6µM*

How did CCn1nc(NS(=O)(=O)c2ccc([N+](=O)[O-])cc2)c2cc3cc(C)ccc3nc21 do in these assays?
FLuc counter: 11µM*; NPC1 prom act: -2%; ELG1 genotoxic: 5%; Rab9 promoter act: 11%

What do the screens show for `COc1ccc(C(=O)COC(=O)[C@@H](NS(=O)(=O)c2ccccc2)C(C)C)cc1`?
ELG1 genotoxic: 0%

How did N#C/C(=C\c1ccc(N2CCOCC2)o1)c1ccccc1 do in these assays?
SMN2 splice up: 13µM*; KinaseGlo FLuc: 0%; FLuc counter: 2.1µM*; NPC1 prom act: inconclusive; ELG1 genotoxic: inconclusive; Rab9 promoter act: inconclusive

What do the screens show for `FC(F)(F)c1cccc(CNC2c3ccccc3-c3ccccc32)c1`?
FLuc counter: 1%; NPC1 prom act: 1%; ELG1 genotoxic: -5%; Rab9 promoter act: -2%

Results for CCOCC(=O)Nc1ccc(-c2cn3cccnc3n2)cc1 ?
SMN2 splice up: 13%; KinaseGlo FLuc: -6%; FLuc counter: inconclusive; NPC1 prom act: -1%; ELG1 genotoxic: 4%; Rab9 promoter act: 3%

How did CCOC(=O)Cc1csc(NC(=S)NC(=O)c2ccc(C)cc2)n1 do in these assays?
FLuc counter: 12µM*; NPC1 prom act: -13%; ELG1 genotoxic: 2%; Rab9 promoter act: -18%

Results for CCOC(=O)Cc1csc(NC(=O)c2cc3ccccc3o2)n1 ?
SMN2 splice up: 1%; KinaseGlo FLuc: inconclusive; FLuc counter: 11µM*; NPC1 prom act: inconclusive; ELG1 genotoxic: 7%; Rab9 promoter act: inconclusive

Results for O=C(NC(=S)Nc1ccc(Br)cc1)C1CCC1 ?
FLuc counter: 19µM*; NPC1 prom act: 23%; ELG1 genotoxic: inconclusive; Rab9 promoter act: 17%

What do the screens show for `CC(C)(C)NC(=O)COC(=O)c1ccccc1OCC(=O)Nc1ccc(Br)cc1`?
FLuc counter: 1.1µM*; NPC1 prom act: inconclusive; ELG1 genotoxic: 1%; Rab9 promoter act: inconclusive

How did CC(=O)NC(=S)Nc1ccccc1C(=O)Nc1ccccc1 do in these assays?
SMN2 splice up: 10%[1.84 µM]; KinaseGlo FLuc: -2%; FLuc counter: 4%; NPC1 prom act: -2%; ELG1 genotoxic: 0%; Rab9 promoter act: -2%

Results for Fc1ccccc1/C=N/Nc1ccc(Cl)nn1 ?
FLuc counter: 11µM*; NPC1 prom act: inconclusive; ELG1 genotoxic: inconclusive; Rab9 promoter act: inconclusive

How did Cc1cc(C)n(-c2nc(-c3ccccc3)cs2)n1 do in these assays?
SMN2 splice up: 23%; KinaseGlo FLuc: -4%; FLuc counter: 9.5µM*; NPC1 prom act: 26%; ELG1 genotoxic: 18µM*; Rab9 promoter act: inconclusive
